# Measured values reported in the supplement of paper PMC12636033.
# ± gives the standard deviation of the averaged measurements. The full ranking holds about 33,000 sequences; the median of “E-score (rank enrichment, -0.5 to 0.5)” is about -0.0075, and the highest 2% start at about 0.23. What follows is part of a selection rich in the highest values, with near analogues and random picks from the rest.
# Test system: WT Max(13-93) synthetic (M65Nle)
# Assay: PBM 8-mer E-score (E-score (rank enrichment, -0.5 to 0.5)); higher = stronger preferential binding
# Protocol: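 Protein binding microarray (universal PBM chip covering all 10-mers in fixed probe flanks) with chemically synthesized human Max(13-93) bHLH-LZ analogs (not full-length Max) bearing noncanonical residues (hArg, Tha, Aib, Nle at 65) and aromatic Cys staples. Read-out per 8-mer (and its reverse complement): E-score (rank-based enrichment, -0.5 to 0.5) and Z-score of median probe intensity.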
row,Sequence,PBM 8-mer E-score
1,CTGGGTAC,-0.201 ± 0.15
2,ACTCGATC,-0.107 ± 0.06
3,GCATAATA,0.195 ± 0.12
4,CCATGCAC,0.0862 ± 0.038
5,ACCGCGTC,-0.117 ± 0.08
6,ATGTGAAA,0.271 ± 0.12
7,CGTATACG,0.241 ± 0.024
8,GAAGAATA,0.104 ± 0.034
9,AAGTTGGC,-0.119 ± 0.0037
10,ATGGTAAG,0.12 ± 0.15
11,GAATGACA,0.0853 ± 0.076
12,GCACGCGC,0.171 ± 0.025
13,CAAAAAAC,0.161 ± 0.012
14,ATCGGTTG,-0.0382 ± 0.099
15,CTGTAATA,0.0153 ± 0.064
16,AGACGTGC,-0.0899 ± 0.02
17,AAATAACG,0.26 ± 0.0036
18,ACGTGTAT,0.4013 ± 0.0019
19,ATTAATTA,0.235 ± 0.13
20,ATTTCGTG,0.0519 ± 0.051
21,GCATTTTA,0.16 ± 0.072
22,TACGTGCA,0.126 ± 0.094
23,ACCTCCCA,0.00978 ± 0.14
24,GTCGGTCA,-0.151 ± 0.14
25,AAACGTGT,0.166 ± 0.05

row,Sequence,PBM 8-mer E-score
1,ATCACATG,0.37 ± 0.017
2,GCGTGCAC,0.215 ± 0.033
3,AAATGGTA,0.253 ± 0.056
4,CATTAATA,0.119 ± 0.11
5,CCACATCG,-0.114 ± 0.056
6,TGTAAGAA,0.12121 ± 1.4e-05
7,AAGCACAA,0.0693 ± 0.08
8,AGGTGACG,-0.053 ± 0.045
9,AATGTGTG,0.267 ± 0.05
10,AGATGCAA,0.152 ± 0.13
11,AATTTATG,0.237 ± 0.005
12,CAAATTCA,-0.0652 ± 0.032
13,ATATAGTG,0.2556 ± 0.0011
14,ATGTAACA,0.239 ± 0.027
15,CGTACACC,0.0276 ± 0.012
16,ACCCAGCT,-0.00912 ± 0.022
17,CATTGTAA,0.134 ± 0.067
18,CATCTTCG,-0.0197 ± 0.078
19,CCTACAGA,-0.0418 ± 0.11
20,AACGTGGT,0.282 ± 0.0092
21,AAATATAA,0.24 ± 0.048
22,AATCAACA,0.283 ± 0.051
23,AGTAAACG,0.0125 ± 0.018
24,ACCGCTAG,-0.0126 ± 0.12
25,CGGCAATC,-0.205 ± 0.029

row,Sequence,PBM 8-mer E-score
1,CACGTGCG,0.48552 ± 0.00018
2,AACATGTG,0.412 ± 0.017
3,CCAAACCA,0.037 ± 0.03
4,ACTAAAAT,0.073 ± 0.087
5,ACGTGTTC,0.278 ± 0.11
6,CGTGATTC,0.117 ± 0.036
7,CAGTACAC,0.0197 ± 0.13
8,AAATATAC,0.199 ± 0.028
9,CTACTAAG,-0.104 ± 0.13
10,GCGTGCCA,-0.0642 ± 0.045
11,AATGACTG,0.102 ± 0.018
12,AAACAGTT,0.0134 ± 0.022
13,ACATGAAG,0.0102 ± 0.026
14,ATAACGTA,0.203 ± 0.091
15,AAAATTTT,0.273 ± 0.034
16,CGCAAGAA,-0.121 ± 0.097
17,ACAAAAAA,0.251 ± 0.016
18,AAGACACG,0.246 ± 0.021
19,AATGTGTA,0.167 ± 0.021
20,GACATGCA,0.144 ± 0.07
21,ATCATCAT,0.245 ± 0.026
22,ACCAAAGA,0.003 ± 0.046
23,GAGCATAA,0.0772 ± 0.044
24,ATCCCTAC,0.0174 ± 0.027
25,GACCAGCC,-0.205 ± 0.093

row,Sequence,PBM 8-mer E-score
1,CCTGGCCG,-0.194 ± 0.086
2,CGGGTACG,-0.133 ± 0.043
3,ATGCATGA,0.244 ± 0.02
4,GACATGTA,0.273 ± 0.035
5,CGTTATCA,0.044 ± 0.015
6,TCATGTAA,0.148 ± 0.0053
7,ATATGTAA,0.239 ± 0.05
8,AGATTATG,-0.178 ± 0.043
9,TATTACAA,0.181 ± 0.024
10,CGCTTAAG,-0.0549 ± 0.15
11,GCCGAAGC,-0.212 ± 0.034
12,CACATGGA,0.37 ± 0.02
13,CATGTGCG,0.296 ± 0.028
14,AACACATG,0.368 ± 0.0069
15,GGTTATTA,0.126 ± 0.0068
16,GAAACATA,0.27 ± 0.089
17,CCAATGTA,-0.0337 ± 0.034
18,ATAGCCTG,-0.155 ± 0.11
19,ACGTGCGG,0.254 ± 0.056
20,CATTAGTA,0.0683 ± 0.015
21,TTACATAA,0.136 ± 0.048
22,GTCCTTAA,0.063 ± 0.0053
23,CTAATCCC,0.144 ± 0.024
24,AGTATAAC,0.0201 ± 0.0067
25,ATCAACAG,0.106 ± 0.018

row,Sequence,PBM 8-mer E-score
1,GCATAACC,-0.0331 ± 0.022
2,CCCTGAAG,-0.071 ± 0.03
3,GCATGTTA,0.266 ± 0.075
4,CATCTTTA,-0.0556 ± 0.15
5,ATCAATTA,0.225 ± 0.04
6,AAAGAGAT,-0.0586 ± 0.1
7,CCAACTTC,0.0001 ± 0.0037
8,AAACGCAG,-0.069 ± 0.017
9,AACGTTCT,0.0268 ± 0.08
10,CCTAAGGA,0.089 ± 0.0031
11,TAAACACA,0.182 ± 0.021
12,CAACAAGA,0.0122 ± 0.26
13,GTTGTAGA,-0.101 ± 0.093
14,GTTCGGGA,-0.13 ± 0.11
15,AGAACTGC,-0.0987 ± 0.0029
16,ATAACACA,0.181 ± 0.095
17,GCACGTTA,0.194 ± 0.078
18,CCGCAATC,-0.0997 ± 0.03
19,CCACATGG,0.366 ± 0.0054
20,CATATTAC,0.156 ± 0.05
21,GGAAAGCA,-0.0514 ± 0.036
22,CAAGACAA,0.123 ± 0.084
23,GATGTGGC,-0.117 ± 0.057
24,ATATGTGA,0.278 ± 0.14
25,TTCATAAA,0.0506 ± 0.062

row,Sequence,PBM 8-mer E-score
1,GTATGATA,0.235 ± 0.0072
2,AACAAAAT,0.301 ± 0.016
3,ACCACATG,0.404 ± 0.012
4,ATCACGAA,0.0216 ± 0.013
5,ACGTGGGA,0.302 ± 0.039
6,GTCGAAAC,0.079 ± 0.031
7,CCCAATGA,0.0385 ± 0.031
8,ACGCTAAA,-0.0749 ± 0.18
9,ACGTGGGG,0.164 ± 0.08
10,AACGTTTA,0.146 ± 0.049
11,ATGCTTTC,0.174 ± 0.051
12,ATGTAATA,0.25 ± 0.011
13,ATAAAACG,0.163 ± 0.16
14,ACTGGTTG,-0.086 ± 0.065
15,ATTAAAGC,0.133 ± 0.061
16,GTGGCTCA,-0.0168 ± 0.037
17,CTGAAAAA,-0.141 ± 0.0094
18,AAACCCAG,-0.00534 ± 0.0017
19,GGTTCCTA,-0.109 ± 0.046
20,AGCCCGTC,-0.151 ± 0.071
21,GCCCTGAC,0.0594 ± 0.023
22,CAGGCCCC,-0.0835 ± 0.04
23,TGGAAAAA,0.0641 ± 0.057
24,AAAAGCAA,0.066 ± 0.13
25,CCGTGCTC,-0.0456 ± 0.034

row,Sequence,PBM 8-mer E-score
1,AACAATTA,0.248 ± 0.061
2,ATGGAACC,-0.166 ± 0.054
3,ACAAAATC,0.106 ± 0.0076
4,AAATGATA,0.197 ± 0.029
5,AACATAAG,0.097 ± 0.013
6,ACGTGATC,0.365 ± 0.03
7,AACGTGCT,0.181 ± 0.038
8,AGTCGTTC,-0.143 ± 0.11
9,CCATGCAA,0.127 ± 0.083
10,CACGTAGC,0.0038 ± 0.017
11,ATGTAATG,0.16 ± 0.079
12,CTAATGGA,-0.125 ± 0.0031
13,AAAAATAT,0.256 ± 0.017
14,ATTTCTAG,0.0411 ± 0.07
15,GAACAAGA,0.137 ± 0.095
16,AGCTTCTC,0.118 ± 0.0033
17,ACTCTTAC,0.0838 ± 0.051
18,CGCGGACA,-0.102 ± 0.039
19,GACGTGTA,-0.0197 ± 0.094
20,CATGGTTA,0.2411 ± 0.0015
21,CAAAAGGC,-0.00832 ± 0.029
22,ACAGGAGA,0.0713 ± 0.014
